# FBW7 act – FBW7 E3 ligase activators, primary screen, biochemical, AlphaScreen, human. AlphaScreen FBW7–phospho-cyclin E peptide binding, activator screen. actives 0.13% (n = 650,000). AID 1259310, 2017. normalized activity (activation), % at 26.1 µM. F-box/WD repeat-containing protein 7 (Homo sapiens), Q969H0; in the data active = normalized activity above about 1.9%;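 also: purified mutant Fbw7 with reduced substrate affinity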
# TEAD-YAP inh – TEAD-YAP interaction inhibition, primary screen, TEAD-YAP interaction inhibitor project, luminescence, HEK-TIYL cells | TEAD-Gal4/YAP UAS-luciferase luminescence | inhibition, % at 9.12 µM | actives 1.4% (n = 640,000) | AID 1259422, 2018; in the data active = inhibition above about 32%;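 also: 0% = median of test compound wells and 100% = reference inhibitor wells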
# GPR151 ag – activators of human GPR151, primary screen, cell-based, PathHunter beta-arrestin, luminescence. activation, % at 11.2 µM. PathHunter beta-arrestin GPR151 cells. AID 1508602, 2020. actives 1% (n = 650,000); in the data active = activation above about 4.9%;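 also: 0% = median of compound wells and 100% = cells with positive control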
# MITF inh – MITF inhibitors, primary screen, biochemical, AlphaScreen, human | Microphthalmia-associated transcription factor (Homo sapiens), O75030 | AlphaScreen MITF homodimerization, bead proximity signal | inhibition, % at 2.6 µM | actives 0.91% (n = 650,000) | AID 1259374, 2018; in the data active = inhibition above about 50%;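 also: 0% = vehicle wells with protein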
# GPR151 confirm – GPR151 activators, triplicate retest, confirmation, cell-based, PathHunter beta-arrestin, luminescence | shares compounds with GPR151 ag | GPR151 PathHunter beta-arrestin cells, 90 min; % of EA-reagent control over plate median | activation, % at 11.2 µM | 6,700 tested, under 10 active;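 active = mean percent activation across replicates above the confirmation screen cutoff of 4.91%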
# GPR119 counter – GPR119 activators in beta-arrestin cells, counter-screen for GPR151 activator project, cell-based, PathHunter beta-arrestin, luminescence, triplicate. actives 0.3% (n = 6,700). activation, % at 11.2 µM. 90 min; 0 = compound-well median, 100 = enzyme-acceptor control. shares compounds with GPR151 ag. AID 1508611, 2020;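 active = mean percent activation in the counterscreen above 29.09%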;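 also: counterscreen on off-target GPR119 to flag nonselective hits from the GPR151 activator screen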
# Target sequence (Q8TDV5 whole entry, looked up): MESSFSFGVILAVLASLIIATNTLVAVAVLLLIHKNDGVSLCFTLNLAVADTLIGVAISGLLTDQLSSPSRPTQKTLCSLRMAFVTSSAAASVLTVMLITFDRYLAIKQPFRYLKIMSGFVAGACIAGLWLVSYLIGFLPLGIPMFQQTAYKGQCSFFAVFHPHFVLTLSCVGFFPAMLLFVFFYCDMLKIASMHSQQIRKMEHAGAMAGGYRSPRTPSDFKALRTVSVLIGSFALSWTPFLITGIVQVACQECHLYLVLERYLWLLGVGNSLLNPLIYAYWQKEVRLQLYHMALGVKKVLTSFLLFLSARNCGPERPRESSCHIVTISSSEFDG
# * = called active by the depositor; . = no result shown. An excerpt weighted towards active compounds, which were near 3.5% of everything screened.
SMILES,FBW7 act,TEAD-YAP inh,GPR151 ag,MITF inh,GPR151 confirm,GPR119 counter
CN(C)C(=O)NCCn1cnc2c1c(=O)n(C)c(=O)n2C,0,3,6.2*,13,-1,-2
O=C(O)c1ccccc1-c1cc(C(=O)O)c2cc(Br)ccc2n1,0,11,-1,1,.,.
Oc1c(Br)cc(/C=N/Nc2nncc3ccccc23)cc1Br,0,-29,1,17,.,.
O=C(CO)N/N=C/c1c(O)ccc2ccccc12,-1,11,-1,29,.,.
CNC(=O)c1cc(-c2ccc(C)cc2)nc2ccccc12,1,-5,5.4*,11,-2,-13
COc1ccc(NC(=O)c2cc3ccc(OC)cc3oc2=Nc2ccc(C(=O)O)cc2)c(OC)c1,0,16,11*,-9,0,15
Cn1nccc1Nc1nc(C(=O)NCc2cccnc2)cs1,0,-3,5.3*,-2,-1,-13
Cn1c(=O)c2cc(C(=O)N3CCN(c4ncccn4)CC3)sc2c2ccccc21,0,-6,0,0,.,.
S=C(NCc1ccco1)N1CCN(C2CCCCC2)CC1,0,-4,6.1*,0,-1,-4
COc1ccc(NC(=O)C2C3C=CC4(O3)C2C(=O)N(C(C)CCc2ccccc2)C4C(=O)NC2CCCC(C)C2C)cc1 (centres undefined),0,9,7.0*,1,0,-3
COCCNC(=O)c1ccccc1NC(=O)C(C)N(c1ccc(C)cc1)S(C)(=O)=O (centres undefined),0,2,2,-8,.,.
Cc1ccc(N=C(NN)c2ccc3ccccc3n2)c(C)c1,0,0,2,5,.,.
COCCCNCCCOc1c(C)cccc1C(C)(C)C,0,2,0,34,.,.
COc1cccc(C(=O)NNC(=O)C(=O)NC(C)C)c1,0,0,0,10,.,.
COc1cccc(/C=C2\SC(N3CCCC3)=NC2=O)c1OC,0,8,0,6,.,.
Cc1nc2c(c(=O)[nH]1)CN(C(=O)C1(c3cccc(F)c3)CCCC1)CC2,0,3,6.5*,0,0,5
C[C@@H]1CC[C@H]2C(=O)O[C@@H](COc3ccc(C(C)(C)C)cc3)CN2[C@@H]1c1ccc(Br)cc1,0,.,5.4*,17,-1,-9
O=C1Nc2ccccc2Oc2cc([N+](=O)[O-])cc(Oc3ccc(Br)cc3)c21,0,4,11*,5,1,1
O=C(N/C(=C\c1cccc(F)c1)C(=O)N1CCOCC1)c1ccccc1Br,0,1,0,3,.,.
COc1cc(S(=O)(=O)N2CC(C)OC(C)C2)ccc1Cl (centres undefined),0,-12,8.0*,-14,-1,-16
CC(=O)c1c(C)[nH]c(C(=O)N2CCN(c3ccccc3)CC2)c1C,0,5,13*,14,-1,-3
CCOC(=O)CSC1=C(C#N)C(c2ccco2)C(C(=O)Nc2ccccc2)=C(C)N1 (centres undefined),1,-8,5.0*,-3,1,-1
CSCCC(C)N1CCC(Oc2ccc(C(=O)NCc3ccncc3)cc2)CC1 (centres undefined),0,6,5.0*,6,-1,7
Cc1ccc(CN2CCNC(=O)C2CC(=O)N2CCCN(Cc3cccs3)CC2)o1 (centres undefined),0,9,-1,3,.,.
O=C(Nc1nc(-c2ccccc2)c(C(=O)c2ccccc2)s1)c1ccccc1[N+](=O)[O-],0,14,5.0*,2,1,9
SMILES,FBW7 act,TEAD-YAP inh,GPR151 ag,MITF inh,GPR151 confirm,GPR119 counter
CC(C)CC1=NN(C(=O)C(=O)NCCc2ccccc2)C(O)(C(F)(F)F)C1 (centres undefined),0,-2,5.5*,0,0,1
CCC(=O)N1CCc2cc(S(=O)(=O)CCC(=O)NC3CCCCCC3)ccc21,0,-7,5.0*,5,0,1
O=C1CCCN1CCCNc1nc2ncnc(Nc3ccccc3)c2[nH]1,0,-4,-2,-10,.,.
CC(C)c1ccc(NC(=O)C2C3C=CC4(O3)C2C(=O)N(CCCN2CCOCC2)C4C(=O)NC2CCCCC2)cc1 (centres undefined),0,4,5.5*,-8,1,12
N#Cc1c(Cl)nc(Nc2cccc(F)c2)c(Cl)c1Cl,0,21,-1,1,.,.
Cc1nn(C)c(Cl)c1CN1CCN(C2CCCCC2)C(CCO)C1 (centres undefined),0,8,8.9*,9,0,-1
NS(=O)(=O)c1ccc(NS(=O)(=O)c2ccc(O)c(C(=O)O)c2)cc1,0,8,1,2,.,.
O=C(CSc1cccc[n+]1[O-])N1CCCCCC1,0,2,2,2,.,.
CCOc1cc(C2C(C(=O)OC(C)CC)=C(C)NC3=C2C(=O)CC(c2ccc(Cl)cc2)C3)ccc1OC(C)=O (centres undefined),2,-6,-2,7,.,.
Cc1cc(C(=O)Nc2cccc(NC(=O)c3ccccc3)c2)ccc1[N+](=O)[O-],0,-11,6.3*,8,0,3
COc1ccc(CNC(=O)COc2ncnc3c(Cl)cc(Cl)cc23)cc1,0,7,6.9*,10,0,10
O=C(Nc1nc2ccc(Cl)cc2s1)c1cccc2ccccc12,0,-4,0,15,.,.
Cc1ccc(S(=O)(=O)NC(C)C(=O)Nc2cccc(C(F)(F)F)c2)cc1 (centres undefined),0,14,6.0*,7,0,0
COc1ccc(NC(=O)CSc2nc3ccc(N)cc3s2)cc1,0,-24,0,10,.,.
Cc1ccc(CCC(=O)NCCCNC(=O)CCc2ccc(C)o2)o1,0,6,-2,23,.,.
COc1ccc(OC)c(NC(=O)c2ccc(Cl)cc2Cl)c1,0,-8,0,9,.,.
COc1ccc(COCC(O)CN2CCN(C(C)=O)CC2)cc1 (centres undefined),0,1,-1,22,.,.
Cn1c(-c2ccccc2)cn2c3ccccc3nc12,1,30,0,5,.,.
CCCC(CCC)C(=O)Nc1ccncc1,1,-3,8.7*,11,1,5
Cc1nn(-c2ccccn2)c2c1C(=O)CC(c1ccco1)C2 (centres undefined),1,11,-1,21,.,.
COc1cc(C(=O)OCC2CC(c3ccccc3)=NO2)cc(OC)c1OC (centres undefined),0,3,5.4*,3,-1,-10
CC(=O)CC(C)C(=O)N1CCCC(c2nc(C)ncc2-c2cccc(C)c2)C1 (centres undefined),0,-3,6.4*,0,1,-2
COCCNS(=O)(=O)c1ccc(Cl)c(C(F)(F)F)c1,0,5,8.8*,3,1,7
CCCc1cc(=O)[nH]c(-n2nc(C)cc2NC(=O)C2CC2)n1,0,12,0,12,.,.
O=c1[nH]c(SCc2ccccc2)nc2c1C1(CCCCC1)Cc1ccccc1-2,0,2,-2,17,.,.
Nc1nc(CC23CC4CC(CC(C4)C2)C3)cs1,0,7,1,-5,.,.
Cc1cc2ccccc2c(=O)n1CC(=O)N1CCN(c2ccccn2)CC1,0,10,7.2*,-2,0,-9
